# Screens (PubChem)
# CYP2C19 act: activators of human cytochrome P450 2C19. P33261. recombinant CYP2C19, luciferin-H EGE luminescence; active compounds read high; 0 = fully inhibited enzyme, 1 = untreated enzyme. activation factor at 5 µM. 96,000 tested, under 10 active. AID 1025;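 active = activation factor of at least 2 at 5 µM in the primary screen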;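 also: 0 = wells with 2.5 mM tranylcypromine and 1 = vehicle-only wells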
# Target sequence (P33261 whole entry, looked up): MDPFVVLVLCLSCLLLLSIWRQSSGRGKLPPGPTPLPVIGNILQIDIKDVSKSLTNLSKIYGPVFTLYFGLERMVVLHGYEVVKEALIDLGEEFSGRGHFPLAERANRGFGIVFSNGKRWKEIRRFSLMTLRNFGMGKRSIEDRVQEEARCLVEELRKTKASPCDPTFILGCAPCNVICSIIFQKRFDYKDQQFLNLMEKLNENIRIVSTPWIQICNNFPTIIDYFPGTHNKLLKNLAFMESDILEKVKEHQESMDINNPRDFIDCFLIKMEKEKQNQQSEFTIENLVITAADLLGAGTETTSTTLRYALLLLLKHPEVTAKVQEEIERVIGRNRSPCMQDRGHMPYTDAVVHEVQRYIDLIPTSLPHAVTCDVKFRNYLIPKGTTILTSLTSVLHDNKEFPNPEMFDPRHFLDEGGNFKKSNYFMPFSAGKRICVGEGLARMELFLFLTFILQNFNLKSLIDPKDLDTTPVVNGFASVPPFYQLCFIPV
# CYP2C9 activ: CYP2C9 (human) activation; P11712; recombinant CYP2C9, luciferin-H conversion, luminescence; active compounds read high; factor 1 = untreated enzyme, 0 = blocked; activation factor at 5 µM; 96,000 tested, 1.4% active;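 active = activation factor of 2 or more for CYP2C9 at a 5 µM dose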;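 also: 0 = sulfaphenazole-blocked wells and 1 = vehicle-only wells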
# CYP2C19 inhib: human CYP2C19 inhibition; P33261; inhibition, % at 5 µM; CYP2C19 Supersomes, luciferin-H EGE luminescence, 30 min; 96,000 tested, 21% active;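 active = CYP2C19 inhibition above a set limit at 5 µM in the primary screen, cut at about 50% in these data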;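 also: plate controls were negative control wells for no effect and 2.5 mM tranylcypromine positive control for full effect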
# Measles CPE: protection of cells from measles virus. 140,000 tested, 1.5% active. protection (pct of control), % at 4 µM. Measles virus-infected cells, CPE protection, absorbance. AID 841; in the data active = protection mostly above about 24%, no sharp cut-off; inactive = mostly below about 26%
# CYP2C9 inhib: blocks human cytochrome P450 2C9. 96,000 tested, 20% active. P11712. inhibition, % at 5 µM. AID 777. CYP2C9 Supersomes, luciferin-H conversion, luminescence;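 active = blocking of liver enzyme CYP2C9 beyond about 50% at 5 µM, limit read from the data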
# An asterisk follows results filed as active; · = no result given. An excerpt weighted towards active compounds, which were near 22% of everything screened.
SMILES,CYP2C19 act,CYP2C9 activ,CYP2C19 inhib,Measles CPE,CYP2C9 inhib
OC(c1ccc(F)cc1)(c1ccc(F)cc1)[C@@H]1CCCN1,1,0.9,-2,·,6
CN(C)P(=O)(C(Cl)=C(N1CCCCC1)N1CCCCC1)N(C)C,0.3,0.8,69*,2,16
Cc1ccc(C2=NCC(=O)N(CC(=O)N3CCCCC3)c3sc(C)c(C)c32)cc1,0.9,0.8,11,8,22
Cn1c2ccccc2c2cnn(CC(=O)N3CCC4(CC3)OCCO4)c(=O)c21,0.4,0.9,57*,4,14
O=C(Cc1ccccc1)OCn1nnc2ccccc2c1=O,·,·,·,20,·
COc1cc(/C=C(/C)[N+](=O)[O-])ccc1OCc1ccccc1Cl,·,·,·,7,·
O=C(CN1CC(c2ccccc2)CC1=O)Nc1ccccc1 (stereo not drawn),·,·,·,13,·
Cc1onc(-c2ccccc2)c1C(=O)N1CCC2(CC1)OCCO2,0.5,1,46,5,-3
CC(C)C(=O)c1cn(Cc2ccccc2C#N)c2ccccc12,0.4,0.5,60*,14,49
CC(=NCc1ccc2c(c1)OCO2)c1c(O)n(C)c(=O)n(C)c1=O,0.9,0.8,7,·,23
COc1ccc(CC[n+]2cc(/N=C(\C)[O-])on2)cc1OC,·,·,·,35*,·
O=c1c2ccccc2nc(-c2ccccc2)n1-c1nccs1,·,·,·,35,·
CCOC(=O)c1c(-n2c(C)cc(C=C3C(=O)NC(=S)NC3=O)c2C)sc2c1CCCC2,0.7,0.3,28,6,67*
Cc1ccccc1NC1=NCCCS1,1,1,2,9,0
CCOc1ccc2nc(N3CCC(C(=O)N4CCC5(CC4)OCCO5)CC3)sc2c1,0.9,1.1,10,27,-6
N[C@@H](Cc1c[nH]c2ccccc12)c1nnc(SCc2ccc(Cl)cc2)o1,0.3,0.6,66*,2,44
CCOC(=O)C1=C(N)Oc2cc(C)oc(=O)c2C12C(=O)N1c3c(cc(OC)cc32)C(C)=CC1(C)C (stereo not drawn),0.5,0.8,46,4,22
Cn1c2ccccc2c2c(C(=O)N3CCC4(CC3)OCCO4)cn(C3CCCCC3)c(=O)c21,0.5,0.3,51*,8,69*
COc1cccc(OC)c1C(=O)Nc1nc(N)n(-c2ccccc2)n1,1.2,0.8,-16,7,18
CC(C)CCn1c(N)c(C(=O)OCC2CCCO2)c2nc3ccccc3nc21 (stereo not drawn),0.4,0.2,63*,35,84*
Nc1c(C(=O)NCc2ccco2)c2nc3ccccc3nc2n1CCN1CCOCC1,0.6,0.4,35,1,61*
O=C(Cn1ncc2c3ccccc3n(Cc3cccc(Cl)c3)c2c1=O)N1CCC2(CC1)OCCO2,0.2,0.1,79*,4,91*
CN(C)c1ccc(NC(=O)CN2C(=O)CN=C(c3ccccc3)c3cc(Cl)ccc32)cc1,0,0.3,96*,7,65*
Cc1ccc(N2C(=O)NC(=O)/C(=C\c3ccsc3)C2=O)cc1C,·,·,·,5,·
O=C(c1ccccc1F)c1cn(Cc2ccccc2)c2ccccc12,0.4,1,60*,8,2
COC(=O)c1cc(COc2cc(C)cc3oc(=O)c4c(c23)CCC4)c(C)o1,0.2,0,78*,·,97*
CCC(=Nc1ccc(OC)cc1OC)c1c(O)n(C)c(=O)n(C)c1=O,0.9,0.9,10,6,10
Cc1[nH]c2ccccc2c1C1=CCNCC1,0.8,0.3,21,5,74*
O=C1CN=C(c2ccccc2)c2oc3ccc(Br)cc3c2N1,1,0.9,2,4,12
COC(=O)c1c(C)[nH]c(C(=O)C(Cc2ccccc2)N(C)C)c1C (stereo not drawn),0.1,0.1,92*,4,92*
